The assay concerns Salmonella enterica serovar Typhimurium SL1344. The experiment in a line: normalized intracellular growth (luminescence, IQM-normalized) in RAW264.7 macrophages (fraction of plate interquartile mean); higher = more bacterial growth (less inhibition). The note with it: 10 µM.

± gives the standard deviation of the averaged measurements. Over roughly 1,600 compounds, “normalized intracellular growth (luminescence, IQM-normalized) in RAW264.7 macrophages” has its median near 1; the lowest 2% begin near 0.43. This excerpt belongs to a sample that is enriched for the lowest values.

Take `CC[C@H]1OC(=O)[C@H](C)[C@@H](O[C@H]2C[C@@](C)(OC)[C@@H](O)[C@H](C)O2)[C@H](C)[C@@H](O[C@@H]2O[C@H](C)C[C@H](N(C)C)[C@H]2O)[C@](C)(O)C[C@@H](C)CN(C)[C@H](C)[C@@H](O)[C@]1(C)O`: the normalized intracellular growth (time point: T3 (3 h)) is 1.05 ± 0.039 and the normalized intracellular growth (time point: Tfinal (~6 h)) stood at 0.00697 ± 0.00054.
In the same order, the values of `CC(=O)OCC(=O)[C@@]1(O)CC[C@H]2[C@@H]3CCC4=CC(=O)C=C[C@]4(C)[C@H]3[C@@H](O)C[C@@]21C` are 0.822 ± 0.19 and 0.823 ± 0.06.
In the same order, the values of `CC(=O)[C@@]1(O)CC[C@H]2[C@@H]3C=C(Cl)C4=CC(=O)[C@@H]5C[C@@H]5[C@]4(C)[C@H]3CC[C@@]21C` are 1.06 ± 0.049 and 0.762 ± 0.26.
In the same order, the values of `COc1cc2c3cc1Oc1cc(ccc1O)C[C@@H]1c4c(cc(OC)c(O)c4Oc4ccc(cc4)C[C@@H]3N(C)CC2)CC[N+]1(C)C` are 0.937 ± 0.083 and 0.976 ± 0.16.
On to `NC(=O)NC(=O)Cc1ccccc1`, for which the normalized intracellular growth by setting is: (time point: T3 (3 h)) 0.993 ± 0.021; (time point: Tfinal (~6 h)) 0.979 ± 0.038.
In the same order, the values of `NC[C@H]1O[C@H](O[C@H]2[C@H](O)[C@@H](O[C@H]3O[C@H](CO)[C@@H](O)[C@H](N)[C@H]3O)[C@H](N)C[C@@H]2N)[C@H](N)[C@@H](O)[C@@H]1O` are 0.81 ± 0.012 and 0.554 ± 0.025.
In the same order, the values of `C[C@]12C=CC(=O)C=C1CC[C@@H]1[C@@H]2[C@@H](O)C[C@@]2(C)[C@H]1CC[C@]2(O)C(=O)CO` are 0.8 ± 0.15 and 0.888 ± 0.078.
In the same order, the values of `CO[C@H]1C[C@H](O[C@@H]2/C(C)=C/C[C@@H]3C[C@@H](C[C@]4(CC[C@H](C)[C@@H](C5CCCCC5)O4)O3)OC(=O)[C@@H]3C=C(C)/C(=N/O)[C@H]4OC/C(=C\C=C\[C@@H]2C)[C@]43O)O[C@@H](C)[C@@H]1O` are 1.01 ± 0.064 and 1.16 ± 0.094.
As to `O=c1[nH]c(=O)n([C@H]2C[C@H](O)[C@@H](CO)O2)cc1I`, the normalized intracellular growth is, setting by setting: (time point: T3 (3 h)) 1.005 ± 0.0041; (time point: Tfinal (~6 h)) 1.01 ± 0.2.
In the same order, the values of `CO/N=C(\C(=O)N[C@@H]1C(=O)N2C(C(=O)O)=C(COC(N)=O)CS[C@H]12)c1ccco1` are 0.994 ± 0.043 and 0.732 ± 0.083.
As to `Cc1ccc2c(Br)cc(Br)c(OC(=O)c3ccccc3)c2n1`, the normalized intracellular growth runs as follows: (time point: T3 (3 h)) 0.944 ± 0.025; (time point: Tfinal (~6 h)) 1.01 ± 0.097.
`O=C(c1cccnc1)N1CCOCC1`: the normalized intracellular growth was 1.01 ± 0.09 (time point: T3 (3 h)) and 0.728 ± 0.18 (time point: Tfinal (~6 h)).
Take `Nc1nc(/C(=C/CC(=O)O)C(=O)N[C@@H]2C(=O)N3C(C(=O)O)=CCS[C@H]23)cs1`: the normalized intracellular growth amounted to 0.951 ± 0.059 (time point: T3 (3 h)) and 0.0259 ± 0.0032 (time point: Tfinal (~6 h)).
The like results for `CC(C)(C)CC(C)(C)c1cc(Cc2cc(C(C)(C)CC(C)(C)C)cc(-n3nc4ccccc4n3)c2O)c(O)c(-n2nc3ccccc3n2)c1` were, in that order, 1.02 ± 0.096 and 1.19 ± 0.3.
The like results for `CC(C)Nc1ncccn1` were, in that order, 0.928 ± 0.053 and 1.05 ± 0.2.
In the same order, the values of `NCCNCCNCCN` are 0.972 ± 0.044 and 1.2 ± 0.037.
Consider `CC1(C)OC(=O)C(OCC2CC2)=C1c1ccc(S(C)(=O)=O)cc1`, for which the normalized intracellular growth turned out to be 1.15 ± 0.017 (time point: T3 (3 h)) and 1.2 ± 0.13 (time point: Tfinal (~6 h)).
Take `Cc1oc(=O)oc1CN1CCN(c2cc3c(cc2F)c(=O)c(C(=O)O)c2n3C(C)S2)CC1` (stereo unspecified): the normalized intracellular growth runs as follows: (time point: T3 (3 h)) 1.14 ± 0.069; (time point: Tfinal (~6 h)) 0.0187 ± 0.0013.
In the same order, the values of `O=C(O)/C=C/C(=O)O` are 1.14 ± 0.1 and 1.03 ± 0.16.
The like results for `CCC(=O)O[C@H](CC(=O)O)C[N+](C)(C)C` were, in that order, 1.06 ± 0.052 and 1 ± 0.028.
The like results for `CCCCC(CC)COC(=O)c1ccccc1O` (stereo unspecified) were, in that order, 1.05 ± 0.055 and 0.89 ± 0.17.
In the case of `CCCCCCCCCCC[C@@H](C[C@@H]1OC(=O)[C@H]1CCCCCC)OC(=O)[C@H](CC(C)C)NC=O`, the normalized intracellular growth reads like this: (time point: T3 (3 h)) 0.987 ± 0.091; (time point: Tfinal (~6 h)) 1.21 ± 0.048.
As for `CCC(=O)O[C@H]1[C@H](O[C@@H]2[C@@H](C)[C@H](O[C@H]3C[C@@](C)(OC)[C@@H](O)[C@H](C)O3)[C@@H](C)C(=O)O[C@H](CC)[C@@](C)(O)[C@H](O)[C@@H](C)C(=O)[C@H](C)C[C@@]2(C)O)O[C@H](C)C[C@@H]1N(C)C`, the normalized intracellular growth by setting is: (time point: T3 (3 h)) 0.792 ± 0.092; (time point: Tfinal (~6 h)) 0.901 ± 0.065.
For the molecule `O=C(NCCCN1CCOCC1)c1ccc(Cl)cc1`, the normalized intracellular growth reads like this: (time point: T3 (3 h)) 1.25 ± 0.11; (time point: Tfinal (~6 h)) 1.35 ± 0.15.
Regarding `CC(C)C[C@@H]1NC(=O)[C@H](CCCN)NC(=O)[C@H](C(C)C)NC(=O)[C@H](Cc2ccc(O)cc2)N[C@@H](CCC(=O)O)C(=O)N[C@@H](CC(N)=O)C(=O)[C@@H](Cc2ccccc2)NC(=O)[C@H](Cc2ccccc2)NC(=O)[C@@H]2CCCN2C(=O)[C@@H](Cc2ccccc2)NC1=O`, the normalized intracellular growth (time point: T3 (3 h)) worked out at 0.95 ± 0.055 and the normalized intracellular growth (time point: Tfinal (~6 h)) worked out at 1 ± 0.064.
Regarding `CC1=C(C(=O)O)N2C(=O)[C@@H](NC(=O)[C@H](N)c3ccc(O)cc3)[C@H]2SC1`, the normalized intracellular growth is, setting by setting: (time point: T3 (3 h)) 0.982 ± 0.0066; (time point: Tfinal (~6 h)) 0.831 ± 0.018.
`CNC(=O)c1c(I)c(NC(C)=O)c(I)c(C(=O)O)c1I`: the normalized intracellular growth by setting is: (time point: T3 (3 h)) 1.01 ± 0.056; (time point: Tfinal (~6 h)) 0.883 ± 0.21.
The like results for `CCN[C@@H]1C[C@H](N)[C@@H](O[C@H]2OC(CN)=CC[C@H]2N)[C@H](O)[C@H]1O[C@H]1OC[C@](C)(O)[C@H](NC)[C@H]1O` were, in that order, 0.986 ± 0.033 and 0.632 ± 0.25.
In the same order, the values of `O=C(O)c1ccc[n+]([O-])c1` are 0.967 ± 0.051 and 1.05 ± 0.023.
In the same order, the values of `O=c1[nH]cc(F)c(=O)[nH]1` are 0.731 ± 0.089 and 0.153 ± 0.006.
`CC[C@H]1OC(=O)[C@H](C)[C@@H](O[C@H]2C[C@@](C)(OC)[C@@H](O)[C@H](C)O2)[C@H](C)[C@@H](O[C@@H]2O[C@H](C)C[C@H](N(C)C)[C@H]2O)[C@](C)(OC)C[C@@H](C)C(=O)[C@H](C)[C@@H](O)[C@]1(C)O` had a normalized intracellular growth (time point: T3 (3 h)) of 1.09 ± 0.015 and a normalized intracellular growth (time point: Tfinal (~6 h)) of 0.976 ± 0.071.
In the same order, the values of `CC[C@H]1OC(=O)[C@H](C)[C@@H](O[C@H]2C[C@@](C)(OC)[C@@H](O)[C@H](C)O2)[C@H](C)[C@@H](O[C@@H]2O[C@H](C)C[C@H](N(C)C)[C@H]2O)[C@](C)(O)C[C@@H](C)/C(=N\OCOCCOC)[C@H](C)[C@@H](O)[C@]1(C)O` are 1.06 ± 0.03 and 0.825 ± 0.42.
Regarding `C[C@H]1C[C@@H]2[C@H]([C@@H](O)C[C@@]3(C)[C@H]2CC[C@]3(O)C(=O)CO)[C@@]2(C)C=CC(=O)C=C12`, the normalized intracellular growth stood at 1.07 ± 0.02 (time point: T3 (3 h)) and 0.417 ± 0.054 (time point: Tfinal (~6 h)).
The like results for `S=C1SCN(Cc2ccccc2)CN1Cc1ccccc1` were, in that order, 1.01 ± 0.087 and 0.779 ± 0.14.
`CC[n+]1c(-c2ccccc2)c2cc(N)ccc2c2ccc(N)cc21`: the normalized intracellular growth was found to be 0.993 ± 0.05 (time point: T3 (3 h)) and 1.13 ± 0.11 (time point: Tfinal (~6 h)).
Take `COC(=O)N/N=C/c1c[n+]([O-])c2ccccc2[n+]1[O-]`: the normalized intracellular growth reads like this: (time point: T3 (3 h)) 0.957 ± 0.032; (time point: Tfinal (~6 h)) 0.309 ± 0.16.
Regarding `O=C(O)C1=C(CSc2nnnn2CS(=O)(=O)O)CS[C@@H]2[C@H](NC(=O)[C@H](O)c3ccccc3)C(=O)N12`, the normalized intracellular growth was found to be 0.979 ± 0.034 (time point: T3 (3 h)) and 0.824 ± 0.19 (time point: Tfinal (~6 h)).
As to `NC(=O)[C@@H]1CCCN1C(=O)[C@H](Cc1c[nH]cn1)NC(=O)[C@@H]1CCC(=O)N1`, the normalized intracellular growth runs as follows: (time point: T3 (3 h)) 1.02 ± 0.038; (time point: Tfinal (~6 h)) 0.959 ± 0.044.
